Assay results published in PubChem BioAssay (NCI).
The panel holds about 79,000 compounds, 15% with a hit somewhere; the sample as a whole holds those more often. Active and inactive are the calls of the source. Rule as the data show it: active = growth inhibition above about 70%; inactive = the rest.

Test: NCI Yeast Anticancer Drug Screen. Data for the mec2-1 strain (AID 157)
Details: S. cerevisiae mec2-1 strain, at 50.0 µM (retest, dose inferred, filed as 5.0), hits give high values
Outline: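 Strain: mec2-1 (DNA repair/cell cycle alteration). Compound exposure, then growth measured; inhibition expressed relative to vehicle.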

| SMILES | growth inhibition |
| --- | --- |
| N#C/C(=N\O)C(N)=O | 93% (active) |
| COc1ccc(C(N)=O)cc1 | 0% (inactive) |
| CC1=C(/C=C/C(C)=C/C(=O)O)C(C)(C)CCC1 | 47% (inactive) |
| CC(=O)Oc1c(Br)cc(Br)cc1C(OC(C)=O)OC(C)=O | 87% (active) |
| CCCCCCN(CCCCCC)CCCCCCCCCCCO | 98% (active) |
| COc1cccc(NC(=O)c2c(SC)n[nH]c2N)c1 | 98% (active) |
| O=C(O)/C=C\C(=O)NNc1ccccc1 | 95% (active) |
| Oc1ccc(Cc2cccc(Cl)c2)c(O)c1 | 96% (active) |
| C=COC(=O)c1ccccc1C(=O)OCCCC | 3% (inactive) |
| O=C(O)c1ccc(-c2ccccc2)cc1 | 38% (inactive) |
| N#CC(c1ccccc1)C(c1ccccc1)c1ccccc1 (stereo not drawn) | 89% (active) |
| CC(C)(C)c1cc([N+](=O)[O-])c(O)c([N+](=O)[O-])c1 | 54% (inactive) |
| CSC(SC)=C(C#N)C(=O)Nc1cccc(Cl)c1 | 99% (active) |
| CCOC(=O)C(NC(C)=O)C(=O)c1ccccc1 (stereo not drawn) | -4% (inactive) |
| O=[N+]([O-])/C=C/c1cccs1 | 99% (active) |
| C/C(=N\Nc1ccc(Cl)cc1)C(=O)O | 98% (active) |
| CC(=O)Nc1ccc(/C=N/NC(=S)NCC(C)C)cc1 | 3% (inactive) |
| CCCCN(CCCC)C(=O)C(C)OC(C)=O (stereo not drawn) | 0% (inactive) |
| C=CCCCCCCCCC(=O)NN | 79% (active) |
| C1CCC(CCCc2nn[nH]n2)CC1 | 64% (inactive) |
| CSS(C)(=O)=O | 99% (active) |
| Clc1ccc(-n2ncc3c(Cl)nc(Cl)nc32)cc1 | 99% (active) |
| C(CCc1nn[nH]n1)CCC1CCCCC1 | 98% (active) |
